The values below come from PubChem BioAssay (Tox21).

Assay [1] in a line: qHTS RealTime-Glo MT Cell Viability Assay in HEK293 cells - 16 hour (AID 1224872). Further: nearly all actives have a fitted effect of over 50% in size. Further: potency means the concentration at half of the fitted maximal effect. On activity change, negative = cytotoxicity: top concentration of the series differs between compounds. Summed up:
(§1)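 Assay medium contained NanoLuc luciferase plus cell-permeant prosubstrate, added with HEK293 cells at 600 cells/well. After 5 h at 37 C/5% CO2 compounds were added; plates stayed at 37 C for 40 h with serial luminescence reads.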

Assay [2] is described as follows: qHTS RealTime-Glo MT Cell Viability Assay in HepG2 cells - 8 hour (AID 1224873). Further: nearly all actives have a fitted effect of over 55% in size. Summed up: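 HepG2 cells (600/well) mixed with RealTime-Glo MT reagent, settled 5 h at 37 C/5% CO2 before compound addition. Nonlytic NanoLuc luminescence from viable-cell prosubstrate reduction read repeatedly during 40 h treatment at 37 C.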
Assay [3] in a line: A CellTox Green Cytotoxicity Assay to monitor cytotoxicity in HEK293 cells - 24 hour (AID 1224875). Further: nearly all actives have a fitted effect of over 45% in size. Further: potency means the concentration at half of the fitted maximal effect. On activity change: series mostly up to about 77 µM. Summed up: (§2)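 Tox21 screen in HEK293: membrane-impermeant cyanine dye fluoresces on binding dead-cell DNA; compound pinned 5 h post-seeding, plates held at 37 C, signal read repeatedly through 40 h.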
Assay [4] is described as follows: A CellTox Green Cytotoxicity Assay to monitor cytotoxicity in HepG2 cells - 16 hour (AID 1224876). Further: nearly all actives have a fitted effect of over 45% in size. Further: potency means the concentration at half of the fitted maximal effect. Summed up:
(§3)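 Measurements at 0, 8, 16, 24, 32 and 40 h of treatment captured CellTox Green fluorescence in HepG2 cells that had been co-plated with reagent and preincubated 5 h at 37 C/5% CO2.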

The nature of assay [5]: qHTS RealTime-Glo MT Cell Viability Assay in HepG2 cells - 32 hour (AID 1224877). Further: nearly all actives have a fitted effect of over 55% in size. Further: potency means the concentration at half of the fitted maximal effect. In short, it runs like this:
(§4)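 qHTS, HepG2, 600 cells/well, RealTime-Glo (NanoLuc + prosubstrate) added with cells; 5 h preincubation; DMSO compound addition; 37 C; luminescence at 0/8/16/24/32/40 h.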

A short description of assay [6]: A CellTox Green Cytotoxicity Assay to monitor cytotoxicity in HepG2 cells - 24 hour (AID 1224878). Further: nearly all actives have a fitted effect of over 45% in size. Further: potency means the concentration at half of the fitted maximal effect. Summed up: as §3
The nature of assay [7]: A CellTox Green Cytotoxicity Assay to monitor cytotoxicity in HepG2 cells - 40 hour (AID 1224879). Further: nearly all actives have a fitted effect of over 40% in size. Further: potency means the concentration at half of the fitted maximal effect. In short, it runs like this:
as §3

Assay [8] in a line: qHTS RealTime-Glo MT Cell Viability Assay in HEK293 cells - 0 hour (AID 1224880). Further: top concentration of the series differs between compounds; nearly all actives have a fitted effect of over 45% in size. Summed up:
(§5)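 HEK293 + NanoLuc + prosubstrate, 600 cells/well; 5 h, 37 C/5% CO2; compound 23 nL in DMSO by pintool; 37 C; luminescence read at 0, 8, 16, 24, 32 and 40 h time points.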

The nature of assay [9]: A CellTox Green Cytotoxicity Assay to monitor cytotoxicity in HEK293 cells - 32 hour (AID 1224881). Further: nearly all actives have a fitted effect of over 40% in size. Further: potency means the concentration at half of the fitted maximal effect. Summed up:
as §2

Assay [10] in a line: A CellTox Green Cytotoxicity Assay to monitor cytotoxicity in HepG2 cells - 0 hour (AID 1224882). Further: nearly all actives have a fitted effect of over 35% in size. Further: potency means the concentration at half of the fitted maximal effect. Summed up: as §3
The nature of assay [11]: A CellTox Green Cytotoxicity Assay to monitor cytotoxicity in HepG2 cells - 32 hour (AID 1224883). Further: nearly all actives have a fitted effect of over 50% in size. Further: potency means the concentration at half of the fitted maximal effect. In short, it runs like this: as §3
Assay [12] can be described thus: A CellTox Green Cytotoxicity Assay to monitor cytotoxicity in HEK293 cells - 8 hour (AID 1224884). Further: nearly all actives have a fitted effect of over 35% in size. Further: potency means the concentration at half of the fitted maximal effect. In short, it runs like this: as §2
The nature of assay [13]: qHTS RealTime-Glo MT Cell Viability Assay in HepG2 cells - 16 hour (AID 1224885). Further: nearly all actives have a fitted effect of over 50% in size. Further: potency means the concentration at half of the fitted maximal effect. Summed up: as §4
Assay [14] can be described thus: qHTS RealTime-Glo MT Cell Viability Assay in HEK293 cells - 24 hour (AID 1224886). Further: nearly all actives have a fitted effect of over 50% in size. Further: potency means the concentration at half of the fitted maximal effect. On activity change, negative = cytotoxicity: top concentration of the series differs between compounds. Summed up:
as §1

Assay [15] in a line: qHTS RealTime-Glo MT Cell Viability Assay in HEK293 cells - 8 hour (AID 1224887). Further: nearly all actives have a fitted effect of over 50% in size. Further: potency means the concentration at half of the fitted maximal effect. On activity change, negative = cytotoxicity: top concentration of the series differs between compounds. Summed up: as §5
The nature of assay [16]: A CellTox Green Cytotoxicity Assay to monitor cytotoxicity in HEK293 cells - 16 hour (AID 1224888). Further: nearly all actives have a fitted effect of over 35% in size. Further: potency means the concentration at half of the fitted maximal effect. Summed up: as §2
A short description of assay [17]: qHTS RealTime-Glo MT Cell Viability Assay in HepG2 cells - 0 hour (AID 1224889). Further: nearly all actives have a fitted effect of over 50% in size. In short, it runs like this:
as §4

Assay [18] in a line: A CellTox Green Cytotoxicity Assay to monitor cytotoxicity in HepG2 cells - 8 hour (AID 1224890). Further: nearly all actives have a fitted effect of over 45% in size. Further: potency means the concentration at half of the fitted maximal effect. In short, it runs like this: as §3
A short description of assay [19]: qHTS assay to identify small molecule antagonists of the estrogen receptor alpha (ER-alpha) signaling pathway using the BG1 cell line in the presence of 0.1 nM 17-beta-estradiol - cell viability counter screen (AID 1259241). Further: nearly all actives have a fitted effect of over 40% in size. Further: potency means the concentration at half of the fitted maximal effect. Summed up:
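Cytotoxicity counter-screen: live-cell protease activity measured by fluorescence (30 min reagent step) in the same wells. Cells were VM7Luc4E2 with endogenous ER-alpha and ERE-driven luciferase, treated 22 hr at 37C alongside 0.1 nM 17beta-estradiol final.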

Assay [20] in a line: qHTS RealTime-Glo MT Cell Viability Assay in HEK293 cells - 40 hour (AID 1224874). Further: nearly all actives have a fitted effect of over 50% in size. Further: potency means the concentration at half of the fitted maximal effect. To be noted: RealTime-Glo luminescence; max response: stronger effect = lower value. Summed up: as §5

Unmarked numbers belong to inactive results. Results filed as inconclusive are left out. Activity calls are given as the source filed them. The call rests on the fitted dose curve; in most records, active means well fitted curve in the direction sought with a large enough effect in the repeat runs; inconclusive means weak or mixed curves; inactive means no such curve, though single readings can be large; an effect the other way counts as inactive or inconclusive.
On the % scale 0 is the no-effect control and ±100 the full control effect.

`CSc1ccc(/C=C2/C(C)=C(CC(=O)O)c3cc(F)ccc32)cc1`: the Potency result in [1], in assay [2], in assay [3], in [4], in [5] and in assay [6] was “inactive” each time. Moreover, the Potency entry in assay [7], in assay [8], in assay [9], in [10], in assay [11] and in [12] was “inactive” each time. For the same molecule, the Potency result in [13], in assay [14], in assay [15], in [16], in assay [17] and in assay [18] was “inactive” in each case. Further, the Potency entry in [19] is “inactive”.
As to `CC(C)OC(=O)c1cc2c(OCC(O)CNC(C)(C)C)cccc2[nH]1` (centres undefined), the Potency in assay [1] was 4.77 µM (active); in assay [20], 9.52 µM (active); in [14], 9.52 µM (active); in assay [15] it was 9.52 µM (active). Also, the Potency result in [2], in assay [4], in [5], in assay [6], in [8] and in assay [10] was “inactive” throughout. For the same molecule, the Potency result in assay [13], in assay [17] and in assay [18] was “inactive” in each case.
Take `[O-][n+]1ccccc1SSc1cccc[n+]1[O-]`: the Potency in assay [1] is 1.31 µM (active); in assay [20] it was 1.17 µM (active); in [3], 4.65 µM (active); in assay [4], 9.28 µM (active); in assay [5], 0.165 µM (active); in [6], 1.47 µM (active). Further, the Potency is 0.329 µM (active) in assay [7]; 11.7 µM (active) in [10]; 0.585 µM (active) in assay [11]; 10.4 µM (active) in assay [12]; 0.233 µM (active) in assay [13]; 1.31 µM (active) in assay [14]. For the same molecule, the results for the Potency in assay [16], in assay [18] and in assay [19] were 8.27 µM (active), 10.4 µM (active) and 0.411 µM (active), respectively. In addition, the results for the activity change, negative = cytotoxicity in assay [8] and in assay [17] were -7.04% [at 15.8 µM] and -1.89% [at 15.8 µM], respectively.
Turning to `Cc1ccc2oc(CN(Cc3ccccc3)C(=O)Nc3c(F)cc(F)cc3F)c(-c3ccc(Cl)cc3)c2c1`, the Potency entry in assay [1], in [3], in assay [4], in [6], in assay [7] and in assay [8] was “inactive” throughout. Also, the Potency entry in [9], in assay [10], in [11], in assay [12], in assay [14] and in assay [15] was “inactive” throughout. The Potency result in [16], in assay [17], in assay [18] and in assay [19] was “inactive” in each case. The max response in assay [20] was -18.1%.
In the case of `CCN(CC)CCCC(C)Nc1c2ccc(Cl)cc2nc2ccc(OC)cc12` (centres undefined), the Potency is 4.25 µM (active) in [1]; 3.01 µM (active) in [20]; 10.7 µM (active) in assay [3]; 16.9 µM (active) in assay [4]; 6.01 µM (active) in assay [5]; 9.52 µM (active) in assay [6]. Besides, the Potency in assay [7] is 6.01 µM (active); in assay [9] it was 7.56 µM (active); in assay [10] it was 21.3 µM (active); in assay [11] it was 6.74 µM (active); in assay [13], 9.52 µM (active); in [14] it was 4.25 µM (active). Besides, the Potency in assay [16] is 23.9 µM (active); in assay [18] it was 16.9 µM (active). The Potency result in [8], in [17] and in [19] was “inactive” in each case.
Regarding `CCN(CCC#N)c1ccc(N=Nc2c(Cl)cc([N+](=O)[O-])cc2Cl)cc1`, the Potency result in assay [1], in [3], in assay [4], in assay [6], in [7] and in [8] was “inactive” each time. In addition, the Potency entry in assay [9], in assay [10], in assay [11], in assay [12], in [14] and in assay [16] was “inactive” in each case. The Potency entry in assay [17] and in assay [18] was “inactive” in each case. Besides, the max response in assay [20] was -15.8%.
For the molecule `On1ccccc1=S`, the Potency in assay [1] was 3.85 µM (active); in assay [20] it was 3.85 µM (active); in assay [4] it was 1.93 µM (active); in assay [5], 0.485 µM (active); in [6] it was 0.432 µM (active); in assay [7], 0.385 µM (active). The Potency in assay [9] is 1.22 µM (active); in [11], 0.385 µM (active); in assay [14], 3.85 µM (active); in assay [19], 9.59 µM (active). In addition, the Potency entry in assay [8], in assay [10], in assay [12], in assay [16], in assay [17] and in assay [18] was “inactive” in each case.
